Screens from PubChem.
An excerpt weighted towards active compounds, which were near 1.6% of everything screened.
p53ts 32C kill: cytotoxicity in p53ts cells at permissive temperature; H1299-p53A138V at 32C, ATP luminescence viability, 24 h; Potency, µM (titrated, usually from 46.1 µM), without a hit: top-dose activity change, negative = cytotoxicity, hits mostly cytotoxic; hit rate 0.93% among 130,000; AID 924;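 note: 0% = DMSO and -100% = full killing by reference compound; nearly all actives have a fitted effect of over 55% in size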
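Cells: H1299 p53ts (A138V), 600/well, pre-incubated 16–30 h at 37C. Cpd up to 46 uM, 24 h, 32C. Readout: ATPlite luminescence, 20 min RT. Normalization: DMSO vs tamoxifen 100 uM. AC50 by Hill equation.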
Peg3 imprint: genomic imprint erasure induction; mouse ES Peg3-LacZ reporter, beta-gal luminescence, 40 h; Potency, µM (top dose mostly 60.7 µM), for inactives: at the top dose activity change, positive = activation, usual class: activators; hit rate 0.02% among 110,000; AID 1948
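Each well holds 300 Peg3LacZ-Neo (maternal) female ES cells incubated 40 h at 37C, 5% CO2. LacZ is measured by BetaGlo luminescence, with AC50 and maximum efficacy derived from dose-response curves.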
p53ts 39C tox: cytotoxicity in p53ts cells at nonpermissive temperature. H1299-p53A138V viability at 39C, ATP luminescence, 24 h. Potency, µM (doses to about 46.1 µM), for the others: at the top dose activity change, negative = cell killing, usual class: cytotoxic. hit rate 1.5% among 130,000; note: % is set by controls: 0 for no effect and ±100 for the full control effect; nearly all actives have a fitted effect of over 55% in size
* = called active by the depositor; u = inconclusive; x = not tested or not shown; [ ] = another dose, or the depositor's remark. Calls come from the whole dose curve; as a rule, active = well fitted curve in the direction sought with a large enough effect; inconclusive = small, poorly fitted or top-dose-only effect, or another doubt; inactive = no such curve, though single readings can be large; an effect the other way counts as inactive or inconclusive. Potency is the fitted concentration of half-maximal effect.

SMILES	p53ts 32C kill	Peg3 imprint	p53ts 39C tox
CCN(CC)CCCn1c(-c2ccccc2)nc2c(N3CCOCC3)nc(C)nc21	-8%	-8%	-2%
CC(=O)Nc1cccc(NC(=O)CSc2ncc(-c3ccc(Cl)cc3)n2Cc2ccco2)c1	u	-15%	13µM*
CCCCCCC1C(C#N)=C(N)OC2=C1C(=O)CC(C)(C)C2 (centres undefined)	-9%	-13%	4%
COc1ccccc1CNC(=O)c1cc2ccc3ccc(C)[nH]c3c2n1	4%	5%[10.9 µM]	-20%
Cc1cc(=O)[nH]c2nnc(SCC(=O)Nc3ccc(F)cc3F)n12	12%	13%[10.9 µM]	6%
COc1ccc(NC(=O)c2ccco2)cc1NC(=O)COc1cc(C)ccc1C(C)C	-30%	-11%[10.9 µM]	u
Cc1cccn2cc(-c3ccccc3)nc12	13µM*	-82%	u
COc1ccc(NC(=O)CCS(=O)(=O)c2nc(-c3cccs3)cc(C(F)(F)F)n2)cc1OC	u	-10%[10.9 µM]	4µM*
Cc1cnc(NC(=O)COc2ccccc2Cl)s1	4µM*	-83%	5µM*
COc1ccc2c(c1)OC(=O)CC2c1ccc2c(c1)OCO2 (centres undefined)	x	3%	x
CC1CCCCN1CCNC(=O)c1ccc(Cn2c(SCc3ccccc3)nc3cccnc32)cc1 (centres undefined)	10µM*	-14%[10.9 µM]	10µM*
Cc1cc(NCc2ccccc2Cl)n2cnnc2n1	1%	-18%[10.9 µM]	0%
S=c1ccss1	-3%	8%	2%
COc1ccc(-c2cc(=O)c3ccccc3s2)cc1	13µM*	-69%	25µM*
C[C@@H](NCCc1ccc(O)cc1)[C@@H](O)c1ccc(O)cc1	x	4%	x
COCCOC(=O)/C=C1/NC(=O)CS1	4%	-8%	-5%
COc1ccc(C2C(=O)c3ccccc3C2=O)c(OC)c1	7%	4%	-11%
CCOC(=O)N1CCC(NC(=O)c2ccc3c(c2)N(Cc2ccc(Cl)cc2)C(=O)c2ccccc2S3(=O)=O)CC1	20%	-6%[10.9 µM]	-12%
COc1ccc(-c2cc(C(=O)NCCc3ccccc3)c3c(-c4ccccc4)[nH]nc3n2)cc1	u	-5%[10.9 µM]	13µM*
CCOC(=O)c1c(C)c(-c2ccccc2)n(CC(=O)NCc2cccc(OC)c2)c1C	-14%	-5%[10.9 µM]	u
O=C1c2c(O)cc(O)cc2O[C@@H](c2ccc(O)c(O)c2)[C@H]1O	1%	x	21%
NC(=O)c1ccccc1N/C=C/C(=O)c1ccccc1	5µM*	-87%	10µM*
COc1cccc(OCc2nc3ccccc3n2C)c1	u	-50%[10.9 µM]	20µM*
Cc1noc(C)c1-c1ccc2ncnc(N3CCC(C(=O)O)CC3)c2c1	15%	3%	9%
CCC(C)NC(=O)Cn1c(=O)n(Cc2ccc(C(=O)NCc3ccccc3OC)cc2)c(=O)c2ccccc21 (centres undefined)	3%	-9%[10.9 µM]	1%
SMILES	p53ts 32C kill	Peg3 imprint	p53ts 39C tox
COc1ccc(Nc2c3c(nc4ccc(NC(=O)c5cc(Cl)ccc5OC)cc24)CCCC3)cc1OC	5.6µM*	-37%[10.9 µM]	5µM*
COc1cccc(-n2c(SCC(=O)Nc3ccc4c(c3)OCO4)nc3c([nH]c4ccccc43)c2=O)c1	8%	15%[10.9 µM]	18%
CCC(=O)Nc1ccc(NC(=O)c2cc3ccccc3o2)cc1	-9%	-29%	-6%
CC(C)c1cc(C(=O)Nc2ccc3c(c2)OCO3)no1	16µM*	-58%	u
CCc1ccc(N=C2NC(=O)CC(C(=O)Nc3ccc(OC)cc3)S2)cc1 (centres undefined)	5%	-5%[10.9 µM]	11%
CCSc1nc2sc3c(c2c(=O)n1-c1ccc(C)c(Cl)c1)CCN(C(C)=O)C3	2%	16%[10.9 µM]	7%
COc1ccc(-c2c(O)c3c(OC)c4c(cc3oc2=O)OC(C)(C)CC4)cc1	u	5%	-28%
Cc1ccc2nc(-c3ccc(S(=O)(=O)N4CCOCC4)cc3)cn2c1	8%	-4%	20%
O=C(O)c1ccc(NC(=O)c2cc3ccccc3o2)cc1	7.9µM*	-41%[10.9 µM]	10µM*
Cc1cc(C)cc(NC(=O)CSc2oc(-c3ccco3)nc2S(=O)(=O)c2ccccc2)c1	13%	-9%[10.9 µM]	21%
C[C@@H](C(=O)Nc1ccc2ccccc2c1)[C@H]1C[C@]1(C)[C@H](NS(=O)(=O)c1ccc2ccccc2c1)c1ccccc1	5%	-11%	-9%
CC1CCC2C(=O)N3CCCC3C(=O)N2C1c1ccc(Br)cc1 (centres undefined)	-10%[9.22 µM]	x	-4%[9.22 µM]
CCS(=O)(=O)N1CCCc2cc(C(=O)Nc3cccc(C(C)=O)c3)ccc21	-2%	-1%[10.9 µM]	4%
O=C(CSc1nnc2[nH]c(=O)cc(-c3ccccc3)n12)Nc1cc(C(F)(F)F)ccc1Cl	0.63µM*	16%[10.9 µM]	1.3µM*
O=C(Cn1c(=O)n(-c2ccccc2)c(=O)c2c3c(sc21)CCCC3)Nc1cccc(F)c1	10%	-3%[10.9 µM]	10%
Cc1ccc(S(=O)(=O)C2(C(=O)Nc3ccc(Cl)c(C(F)(F)F)c3)CC2)cc1	0%	5%[10.9 µM]	-21%
COc1ccc2c(CNCc3ccco3)c(C(=O)O)n(Cc3ccc(F)cc3Cl)c2c1	3%	-16%[10.9 µM]	21%
CC[C@@H](c1ccccc1)n1c(=O)n2n(c1=O)[C@H]1[C@H](O)[C@H]3O[C@@H]3/C(=N/OC[C@@H](O)COCc3ccco3)[C@@H]1CC2	10%[9.22 µM]	x	-6%[9.22 µM]
CCc1ccccc1N1CC(c2nc3ccccc3n2CCOc2ccc(Cl)c(C)c2)CC1=O (centres undefined)	u	-10%[10.9 µM]	32µM*
O=C(CSc1nnc2[nH]c(=O)cc(-c3ccccc3)n12)Nc1ccc(F)cc1F	u	4%[10.9 µM]	3.2µM*
Cc1ccc2oc(C(=O)Nc3c(C(=O)Nc4cccc(Cl)c4)oc4ccccc34)cc(=O)c2c1	5%	-1%[10.9 µM]	19%
COc1ccccc1C(=O)Nc1onc2c1CCCC2	u	-48%[10.9 µM]	-28%
CCCN1CCN(CCCNC(=O)c2cc3c(s2)-c2c(C)cccc2OC3)CC1	u	-18%[10.9 µM]	10µM*
CCOC(=O)c1sc2cccc(F)c2c1S(=O)(=O)NCc1ccccc1Cl	8%	-11%[10.9 µM]	-12%
CC1=C(c2ccc(C)c(C)c2)S(=O)(=O)N=C1N1CCC(C(=O)Nc2ccc(Cl)cc2)CC1	-28%	-9%[10.9 µM]	-17%
SMILES	p53ts 32C kill	Peg3 imprint	p53ts 39C tox
COc1ccc(-c2nc(SCC(=O)Nc3cccc(C(C)=O)c3)n[nH]2)cc1	u	-12%[10.9 µM]	32µM*
COc1ccc(C2C(=O)c3ccccc3C2=O)cc1	10µM*	-10%	13µM*
CC(CCc1ccccc1)NC(=O)CSc1n[nH]c(-c2ccc(F)cc2)n1 (centres undefined)	-15%	9%[10.9 µM]	-33%
COc1ccc(CNC(=O)c2cnc(N3CCCC3)nc2C)cc1	-8%	-11%[10.9 µM]	-9%
CC(=O)c1ccc(NC(=O)c2ncn(-c3ccccc3)n2)cc1	-9%	-18%[10.9 µM]	-20%
COc1ccc2nc(NC(=O)c3nc(SC(C)C)ncc3Cl)sc2c1	1%	-6%[10.9 µM]	-9%
Cc1ccc(-c2nnc(SCC(=O)Nc3ccccc3F)o2)cc1	5µM*	-91%	2.5µM*
Cc1ccn2cc(C(=O)Nc3ccc4c(c3)OCCO4)nc2c1	13µM*	-32%	13µM*
CCN(CCCNC(=O)c1cc2cc3ccc(OC)cc3nc2s1)c1ccccc1	-20%	-6%[10.9 µM]	u
